# CtBP-E1A blk: CtBP/E1A binding inhibition. activity change, % (concentration not given with the values). actives 0.49% (n = 340,000). AlphaScreen GST-E1A/His-CtBP binding, 1536-well; hits give low values; in the data active = activity change below about -65%; inconclusive = mostly about -30% to -63%; note: % is set by controls: 0 for no effect and ±100 for the full control effect
#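 AlphaScreen with 125 nM GST-E1A and 125 nM His-CtBP (5X stocks) in Tris pH 8.0, 300 mM NaCl, BSA, Tween 20, TCEP. Compounds preincubated 2 h at 37 deg C, then glutathione donor/nickel acceptor beads added for 1 h at 37 deg C in dark.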
# p53 reactivation: restores transcriptional activity of mutant p53; Potency, µM (top dose mostly 92.2 µM), for inactives: top-dose activity change, positive = activation, usual class: activators; AID 504706; actives 0.063% (n = 320,000); H1299 p53-A138V BP100-luciferase reporter, luminescence, 24 h; note: potency is the fitted concentration of half-maximal effect; % of control where 0% means no effect; nearly all actives have a fitted effect of over 45% in size
#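 H1299 (p53-null), stable ts p53-A138V + BP100-Luc; 1000 cells/well, Opti-MEM/10% FBS; cpd 4 pt, 1:5; 24 h, 37 deg C, 5% CO2; detection reagent 10 min RT; luminescence.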
# Gal4-VP16 FLuc: counter-screen for ROR gamma inhibitors: Gal4-VP16 reporter | actives 3.5% (n = 310,000) | Drosophila S2 Gal4-VP16 UAS-luciferase, luminescence, 20 h | Potency, µM (series often up to 53.6 µM), for the others: at the highest dose activity, negative = inhibition, actives largely listed as inhibitors;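 note: Gal4-VP16 expression switched on by copper sulfate through the metallothionein promoter; potency is the fitted concentration of half-maximal effect; % is set by controls: 0 for no effect and ±100 for the full control effect; nearly all actives have a fitted effect of over 50% in size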
# Six1-Eya2 inh: inhibitors of human Six1/Eya2 interaction. actives 0.56% (n = 360,000). activity change, % (test concentration not listed). AlphaScreen GST-Six1/His-Eya2 binding, biochemical; hits give low values. Q15475+O00167. AID 651725; in the data active = activity change below about -65%; inconclusive = mostly about -30% to -63%; note: % is set by controls: 0 for no effect and ±100 for the full control effect
# Target sequence (O00167 whole entry, looked up): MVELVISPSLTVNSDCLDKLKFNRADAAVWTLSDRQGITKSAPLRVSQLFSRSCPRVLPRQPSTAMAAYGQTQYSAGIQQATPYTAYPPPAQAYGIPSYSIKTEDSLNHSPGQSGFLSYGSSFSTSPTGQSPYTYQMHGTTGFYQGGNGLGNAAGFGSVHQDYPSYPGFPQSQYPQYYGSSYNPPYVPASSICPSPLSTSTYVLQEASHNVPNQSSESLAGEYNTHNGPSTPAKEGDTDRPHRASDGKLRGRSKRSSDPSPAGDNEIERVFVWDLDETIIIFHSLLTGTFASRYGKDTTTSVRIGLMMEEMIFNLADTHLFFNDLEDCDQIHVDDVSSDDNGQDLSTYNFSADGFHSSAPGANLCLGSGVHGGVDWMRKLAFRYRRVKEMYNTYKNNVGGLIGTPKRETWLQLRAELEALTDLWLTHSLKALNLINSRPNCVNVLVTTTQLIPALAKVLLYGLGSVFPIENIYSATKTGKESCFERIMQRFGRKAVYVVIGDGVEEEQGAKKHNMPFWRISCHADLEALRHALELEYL
# Target sequence (Q15475 whole entry, looked up): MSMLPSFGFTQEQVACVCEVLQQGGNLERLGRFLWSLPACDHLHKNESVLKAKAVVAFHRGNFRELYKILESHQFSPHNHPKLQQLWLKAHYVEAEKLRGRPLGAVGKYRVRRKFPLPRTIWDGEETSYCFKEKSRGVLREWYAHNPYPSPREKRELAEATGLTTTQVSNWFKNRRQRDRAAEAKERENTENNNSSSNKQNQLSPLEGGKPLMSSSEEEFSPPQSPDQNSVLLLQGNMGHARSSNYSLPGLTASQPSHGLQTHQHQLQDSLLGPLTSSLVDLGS
#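 GST-Six1 + His-Eya2 (5X stock: 250/500 nM); Tris pH 8.0, 300 mM NaCl, 0.05% BSA, 0.02% Tween 20; GSH donor/Ni acceptor beads; 1 h 37 °C dark; AlphaScreen readout.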
# RORg inh: ROR gamma (mouse) transcription inhibition; AID 2551; P51450; Potency, µM (top dose mostly 53.6 µM), without a hit: at the top dose activity change, negative = inhibition, most hits filed as inhibitors; actives 5.4% (n = 310,000); Drosophila S2 Gal4-RORgamma UAS-luciferase reporter, 20 h; note: potency is the fitted concentration of half-maximal effect; % is set by controls: 0 for no effect and ±100 for the full control effect; nearly all actives have a fitted effect of over 60% in size
#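 Compounds are pin-transferred onto Drosophila Schneider cells expressing a copper-inducible Gal4–ROR gamma transactivation domain fusion. After 1 hr, copper sulfate is added to 700 uM final; luciferase is read 20 hr later.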
# The depositor's hits bear a star; ? = inconclusive; . = not tested or not shown; [ ] = another dose, or the depositor's remark. A selection: hits, their analogues and other compounds. The true share with any hit is near 5.4%. Unless noted, calls come from the whole dose curve; as a rule, active = well fitted curve in the direction sought with a large enough effect; inconclusive = small, poorly fitted or top-dose-only effect, or another doubt; inactive = no such curve, though single readings can be large; an effect the other way counts as inactive or inconclusive.
SMILES,CtBP-E1A blk,p53 reactivation,Gal4-VP16 FLuc,Six1-Eya2 inh,RORg inh
Cc1ccc(-n2c(C)cc(C(=O)COC(=O)c3ccc[nH]c3=O)c2C)cc1,-1,14%,.,-7,11µM*
COc1ccccc1-c1cc2c(c3c1ccn3C)C1CCC2C1 (stereo unspecified),-21,.,.,-15,.
CCOC(=O)Cc1nnc(NC(=O)c2ccccc2OCC)s1,-1,3%,-3%,-3,43%
O=C(COC(=O)c1ccccc1O)Nc1ccc(N2CCOCC2)cc1,-5,?,.,-1,.
CCOC(=O)Cc1csc(-n2sc3ccccc3c2=O)n1,-5,15%,?,-12,11µM*
CC(=O)Nc1ccc(S(=O)(=O)NC2=C(N3CCN(C)CC3)C(=O)c3ccccc3C2=O)cc1,.,5%,-30%,-7,13µM*
COc1ccc(/C=N/NC(=S)Nc2ccccc2)cc1COc1ccc(F)cc1F,-5,-10%,1µM*,-14,0.63µM*
CNC(=S)N/N=C/c1ccc(OCC(=O)Nc2c(C)cc(C)cc2C)c(OC)c1,10,-30%,13µM*,14,14µM*
CCn1c2ccccc2c2nnc(SCC(=O)c3ccccc3)nc21,-3,-1%,4%,-3,13µM*
Cc1cnc(NC(=O)CSc2ncc(-c3ccccc3)n2Cc2ccco2)s1,-23,2%,-29%,?,11µM*
C=CCNC(=S)NNC(=O)c1cccc(Br)c1,1,9%,?,-1,?
Cc1ccc(C(=O)NC(=S)N2CCN(C)CC2)cc1,4,22%,7.1µM*,11,0%
Cc1ccsc1/C=N/NC(=O)c1cc(-c2ccncc2)nc2ccccc12,-10,-9%,8.9µM*,-25,1.8µM*
COC(=O)c1ccc(C(NC(=O)OCc2ccccc2)/C(F)=C/[C@@H](C)C(=O)NCc2cc(C)on2)cc1 (stereo partly specified),.,.,-1%,.,-34%
O=C(CCN1CCc2ccccc2C(c2ccccc2)C1)c1ccc2c(c1)OCCO2 (stereo unspecified),-15,-18%,3.5µM*,-20,4.5µM*
CCCCCCCCC(=O)NNC(=O)c1c(O)c2ccccc2n(CC)c1=O,-15,-2%,-2%,2,-11%
CC(/C=N/n1c(-c2ccccc2)n[nH]c1=S)=C\c1ccco1,3,-4%,7.1µM*,-11,?
COc1cc(/C=N\NC(=O)CNC(=O)C2COc3ccccc3O2)ccc1O (stereo unspecified),0,-4%,3%,6,3%
Cc1cc2nc(-c3ccccc3)cc(=O)n2[nH]1,1,4%,?,-4,13µM*
CCN(CC)S(=O)(=O)c1ccc(NC(=O)c2ccc(N3CCCC3=O)cc2)cc1,5,-3%,.,7,.
Cc1[nH]n(C(N)=S)c(=O)c1N=Nc1cccc(C(F)(F)F)c1,-2,12%,0.4µM*,-1,0.11µM*
O=C(NNC(=S)Nc1ccc(F)cc1)C1CC1c1ccc(Cl)cc1 (stereo unspecified),-1,16%,20µM*,3,?
COc1ccc(CC(O)CO)cc1OCc1ccccc1 (stereo unspecified),0,.,.,-2,.
CCCCC(=O)N(C)c1c(CC)nc2c(OCC(N)=O)cccn12,7,.,.,0,.
O=C(NCC(=O)N1CCCCCCC1)c1ccc(Cl)c(Cl)c1,-1,.,.,-2,.
SMILES,CtBP-E1A blk,p53 reactivation,Gal4-VP16 FLuc,Six1-Eya2 inh,RORg inh
Cc1cc(C)c2nc(Nc3nc(CSc4nc5ccccc5[nH]4)cc(=O)[nH]3)nc(C)c2c1,-12,.,.,-5,.
Cc1cc(OCC(=O)Nc2ccncc2)ccc1Cl,-2,-9%,11µM*,-3,?
CCCCOc1ccc(C(=O)Nc2ccncc2)cc1,1,-8%,7.9µM*,0,?
S=C(NCc1ccccc1)NNc1ccccc1,2,3%,3.2µM*,-2,1.4µM*
CN(C)c1oc(/C=C/c2cccs2)nc1S(=O)(=O)c1ccccc1,0,5%,8%,8,?
COc1cc(CN2CCN(C3CCC3)CC2CCO)cc(OC)c1 (stereo unspecified),3,?,-1%,2,-21%
c1ccc(C2Oc3ccccc3C3CC(c4cccs4)=NN32)cc1 (stereo unspecified),-2,?,?,-5,?
CC1CCc2c(C(=O)Nc3nccs3)csc2C1 (stereo unspecified),-5,?,8.9µM*,-7,3.5µM*
S=c1[nH]cnc2scc(-c3ccc(Br)cc3)c12,-1,0%,0.63µM*,-2,0.5µM*
CCC(CC)C(=O)NCCCN1CCOCC1,10,7%,-3%,9,7%
O=C(NN=Cc1cc([N+](=O)[O-])ccc1O)c1cccc2ccccc12,-3,.,.,-92*,.
Cc1cc(=O)n2c3ccccc3n(CC(O)CN3CCCC3)c2c1C#N (stereo unspecified),6,1%,-9%,0,-28%
CC(C)CNC(=O)CN(c1cccc(Cl)c1)S(C)(=O)=O,1,3%,-9%,7,7%
Cc1nc(NC(N)=S)sc1C(=O)Nc1ccccc1,-7,3%,-13%,-5,11µM*
CO[C@@H]1COC(=O)[C@H](COCc2ccccc2)NC(=O)C/C=C\[C@@H](C)[C@H](OC)COC(=O)[C@@H](C)NC(=O)C/C=C\[C@H]1C,.,.,-4%[10 µM],.,27%[10 µM]
Cc1ccc(C(=O)NCC2CCCO2)cc1[N+](=O)[O-] (stereo unspecified),-3,4%,5%,8,23%
O=C(NCCCN1CCOCC1)C(=O)N/N=C/c1c(Cl)cccc1Cl,0,3%,-12%,7,1%
COc1ccc(C(=O)Nc2nc3ccccc3s2)c(OC)c1,-6,.,.,-6,.
O=C(Nc1ccc(Cl)cc1)Nc1nnc(SCc2ccccc2)s1,11,28µM*,-6%,4,12%
COc1ccc(CCN(C)C2CC(=O)N(c3ccccc3)C2=O)cc1OC (stereo unspecified),2,1%,16µM*,2,?
N#Cc1ccc(Cl)cc1NC(=O)COC(=O)c1ccc(S(=O)(=O)N2CCCC2)cc1,5,1%,4%,6,1%
c1ccc(CNc2cncnc2)cc1,.,5%,0%,8,-61%[1.91 µM]
Clc1ccc(-c2nnc(CSc3nnc(-c4cccs4)n3Cc3ccccc3)o2)cc1,.,-1%,18µM*,-2,?
